Test results published in the supplement of paper PMC9177965.

test system: HT29 sg-Ctrl (RNF43 wildtype); experiment: cell viability activity relative to DMSO (negative = inhibition); higher = more viable cells (less growth inhibition); settings: 5 µM; 96 h
Method: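 Broad Repurposing Library primary screen at a single dose of 5 uM. HT29 sg-Ctrl and HT29 RNF43 G659fs CRISPR-edited isogenic cells were seeded at 2500 cells/well in 384-well plates in duplicate and treated for 96 h. Viability was read by CellTiter-Glo and reported as % activity relative to DMSO, with MG132 as the positive control (negative = growth inhibition).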

Compound	cell viability activity [%]
Oc1cc(Cl)ccc1Oc1ccc(Cl)cc1Cl	-92.8
CC1CC(C)C(=O)C(C(O)CC2CC(=O)NC(=O)C2)C1 (centres undefined)	-81.2
CCN(CC)CCO[C@H]1CC[C@@]2(C)C(=CC[C@@H]3[C@@H]2CC[C@]2(C)C(=O)CC[C@@H]32)C1	-52.8
N#Cc1cn([C@@H]2O[C@H](CO)[C@@H](O)[C@H]2O)c2ncnc(N)c12	-89.9
CC[C@@]1(O)C(=O)OCc2c1cc1n(c2=O)Cc2cc3ccccc3nc2-1	-91.5
O=[N+]([O-])C=Cc1ccc2c(c1)OCO2	-21
O=C(C[C@H]1NCCC[C@@H]1O)Cn1cnc2cc(Br)c(Cl)cc2c1=O	-86.5
Clc1cccc(SC2CCNCC2)n1	-64.7
c1ccc2c(c1)[I+]c1ccccc1-2	-52.1
N#CC(C#N)=NNc1cccc(Cl)c1	-68.2
CN1CCN(c2cccc3[nH]c(=O)oc23)CC1	-54.8
Oc1cccc2cccnc12	-34.8
C=C1[C@@H](C)[C@H]2[C@H](Cc3ccccc3)NC(=O)[C@]23OC(=O)/C=C/[C@H](O)CCC[C@@H](C)C/C=C/[C@H]3[C@@H]1O	-36.1
COc1cc([C@@H]2c3cc4c(cc3[C@H](O)[C@H]3COC(=O)[C@H]23)OCO4)cc(OC)c1OC	-58.2
